In PubChem BioAssay (Tox21):
A number with no mark means an inactive call. Records with an inconclusive call do not appear. Entries that show only a call come without a potency. Activity calls are given as the source filed them. Unless noted, calls come from the whole dose curve; as a rule, active = well fitted curve in the direction sought with a large enough effect in the repeat runs; inconclusive = weak or mixed curves; inactive = no such curve, though single readings can be large; an effect the other way counts as inactive or inconclusive.

Tests used:
[1] = qHTS assay for small molecule agonists of the p53 signaling pathway (AID 651631; calls by dose curve; note: nearly all actives have a fitted effect of over 15% in size; note: potency is the fitted concentration of half-maximal effect)
Procedure, shortened: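 Beta-lactamase reporter activity under p53 response elements was quantified in HCT-116 cells by FRET fluorescence, following 16 h incubation with test compounds at 37 °C and 2 h substrate development at room temperature.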

[2] = qHTS assay for small molecules that induce genotoxicity in human embryonic kidney cells expressing luciferase-tagged ATAD5 (AID 651632); note: nearly all actives have a fitted effect of over 15% in size
Procedure, shortened: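 Cells were seeded at 2,000 per well, dosed with compound, and incubated 16 hr at 37C in 5% CO2. Luciferase activity was then quantified after a 30 min room-temperature incubation with Amplite.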

[3] = qHTS assay for small molecule agonists of the p53 signaling pathway - cell viability (AID 651633; calls by dose curve; note: nearly all actives have a fitted effect of over 30% in size; note: potency is the fitted concentration of half-maximal effect)
Procedure, shortened: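 p53RE-bla cells were treated with compound for 16 hours at 37 C. Cytotoxicity was then measured as CellTiter-Glo luminescence after 30 min at room temperature.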

[4] = qHTS assay for small molecule disruptors of the mitochondrial membrane potential - cell viability (AID 720634; calls by dose curve; note: nearly all actives have a fitted effect of over 20% in size; note: potency is the fitted concentration of half-maximal effect)
Procedure, shortened: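 Cytotoxicity was measured by ATP quantitation in HepG2 wells that had first been treated with compound for 1 hr and stained with m-MPI dye; CellTiter-Glo incubation was 30 min at room temperature.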

[5] = qHTS assay for small molecule disruptors of the mitochondrial membrane potential (AID 720635); note: potency is the fitted concentration of half-maximal effect
Procedure, shortened: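 HepG2 cells exposed to compound 1 hr at 37C, then Mito-MPS dye 30 min. Ratio read of aggregate (540/590 nm) versus monomer (490/535 nm) fluorescence.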

[6] = qHTS assay to test for compound auto fluorescence at 590 nm (red) in HepG2 cells (AID 720674)
Procedure, shortened: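 Fluorescence at 590 nm emission following 540 nm excitation was recorded from HepG2 wells one hour after compound transfer, with DMSO-only wells as vehicle and Rose Bengal sodium equivalency as the scale.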

[7] = qHTS assay to test for compound auto fluorescence at 535 nm (green) in HepG2 cells (AID 720675)
[8] = qHTS assay to test for compound auto fluorescence at 460 nm (blue) in HEK293 cells (AID 720678)
Procedure, shortened: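 Auto fluorescence in the blue band was quantified as triamterene equivalency. HEK293 cells were seeded at 2,000/well, dosed after a 4-5 hr attachment, and kept overnight at 37C before the 405/460 nm reading.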

[9] = qHTS assay to test for compound auto fluorescence at 590 nm (red) in HEK293 cells (AID 720679)
Procedure, shortened: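 Autofluorescence equivalency to Rose Bengal sodium, 540/590nm, in HEK293 cells exposed overnight to 23 nL compound per well.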

[10] = qHTS assay to test for compound auto fluorescence at 535 nm (green) in HEK293 cells (AID 720680)
[11] = qHTS assay to test for compound auto fluorescence at 460 nm (blue) in HEK293 cell free culture (AID 720681)
Procedure, shortened: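 Compounds were added to cell-free DMEM with 10% FBS and fluorescence read directly. The blue channel used 405 nm excitation and 460 nm emission, with triamterene as the reference fluorophore.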

[12] = qHTS assay to test for compound auto fluorescence at 535 nm (green) in HEK293 cell free culture (AID 720682)
Procedure, shortened: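 Each library compound, or DMSO control, is added by pintool to medium alone, comprising DMEM and 10% FBS. Emission at 535 nm following 485 nm excitation is quantified against fluorescein.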

[13] = qHTS assay to test for compound auto fluorescence at 590 nm (red) in HEK293 cell free culture (AID 720683)
Procedure, shortened: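 Cell-free wells of DMEM with 10% FBS received compound, and intrinsic fluorescence was read at excitation/emission 540/590 nm. Values expressed as equivalence to Rose Bengal sodium.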

[14] = qHTS assay to test for compound auto fluorescence at 590 nm (red) in HepG2 cell free culture (AID 720684)
Procedure, shortened: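 Auto fluorescence equivalency versus Rose Bengal sodium, red channel Ex/Em 540/590 nm; compounds in cell-free MEM/10% FBS; DMSO vehicle control.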

[15] = qHTS assay to test for compound auto fluorescence at 460 nm (blue) in HepG2 cell free culture (AID 720685)
Procedure, shortened: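 Cell-free plates of MEM plus 10% FBS received 23 nL compound or DMSO vehicle; blue-channel (405/460 nm) intensity scored against triamterene as reference fluorophore.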

[16] = qHTS assay to test for compound auto fluorescence at 535 nm (green) in HepG2 cell free culture (AID 720686)
[17] = qHTS assay to test for compound auto fluorescence at 460 nm (blue) in HepG2 cells (AID 720687)
Procedure, shortened: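 HepG2 cells in MEM with 10% FBS, attached overnight at 37 C, were exposed to compound or DMSO for 1 hr at 37 C, 5% CO2. Blue fluorescence was read at 405/460 nm, with triamterene as reference fluorophore.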

[18] = molecular target: Glucocorticoid receptor (Homo sapiens) (UniProt P04150); assay: qHTS assay to identify small molecule antagonists of the glucocorticoid receptor (GR) signaling pathway (AID 720692; active = well fitted inhibition curve with a large enough effect in the signal ratio in the repeat runs, not every such curve was filed as active; the % refers to the signal ratio; note: potency is the fitted concentration of half-maximal effect)
Procedure, shortened: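 Antagonism was scored as loss of dexamethasone-driven (5 nM final) reporter signal in HeLa cells bearing a glucocorticoid response element–beta-lactamase construct, after 18 h compound exposure at 37 C and 2 h FRET substrate loading.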

[19] = qHTS assay for small molecules that induce genotoxicity in human embryonic kidney cells expressing luciferase-tagged ATAD5 - cell viability (AID 651634; calls by dose curve; note: nearly all actives have a fitted effect of over 25% in size)
Procedure, shortened: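 Cells (HEK293T, luciferase-tagged ATAD5) are seeded at 2,000 per well, dosed with compound or DMSO vehicle, and incubated 15.5 hr at 37C and 5% CO2. CellTiter-Fluor is added for 30 min before fluorescence is measured.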

[20] = molecular target: Glucocorticoid receptor (Homo sapiens) (UniProt P04150); assay: qHTS assay to identify small molecule agonists of the glucocorticoid receptor (GR) signaling pathway (AID 720691; active = well fitted activation curve with a large enough effect in the signal ratio in the repeat runs, not every such curve was filed as active; the % refers to the signal ratio)
Procedure, shortened: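 Steps: seed GR-bla HeLa cells, incubate 4 h at 37 C/5% CO2; pin-transfer DMSO-dissolved compounds; incubate 18 h at 37 C; add LiveBLAzer B/G FRET substrate; after 2 h at room temperature, measure fluorescence.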

Chain of Glucocorticoid receptor (Homo sapiens) (P04150 whole entry, looked up): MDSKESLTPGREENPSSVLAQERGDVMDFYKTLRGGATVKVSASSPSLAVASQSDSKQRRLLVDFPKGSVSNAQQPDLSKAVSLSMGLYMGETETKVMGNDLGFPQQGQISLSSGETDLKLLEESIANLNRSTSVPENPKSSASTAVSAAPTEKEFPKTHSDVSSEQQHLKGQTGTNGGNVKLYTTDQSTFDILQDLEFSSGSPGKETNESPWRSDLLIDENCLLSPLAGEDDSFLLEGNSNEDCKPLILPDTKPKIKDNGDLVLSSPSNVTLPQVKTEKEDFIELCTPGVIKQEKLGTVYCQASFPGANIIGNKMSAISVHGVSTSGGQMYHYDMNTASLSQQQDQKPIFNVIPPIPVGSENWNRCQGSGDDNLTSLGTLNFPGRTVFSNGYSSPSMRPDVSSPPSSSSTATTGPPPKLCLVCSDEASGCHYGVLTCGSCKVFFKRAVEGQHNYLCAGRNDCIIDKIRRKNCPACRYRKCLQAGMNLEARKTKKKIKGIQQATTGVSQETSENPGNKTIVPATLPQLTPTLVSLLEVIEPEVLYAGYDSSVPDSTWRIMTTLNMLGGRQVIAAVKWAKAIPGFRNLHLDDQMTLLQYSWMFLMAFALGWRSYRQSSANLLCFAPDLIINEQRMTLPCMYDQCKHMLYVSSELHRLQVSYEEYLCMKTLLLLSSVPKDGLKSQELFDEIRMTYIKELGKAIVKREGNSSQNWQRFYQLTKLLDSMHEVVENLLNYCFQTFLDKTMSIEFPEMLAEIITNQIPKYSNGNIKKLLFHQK

Question: For `CCOC(=O)c1ccccc1C(=C1C=C(Br)C(=O)C(Br)=C1)c1cc(Br)c(O)c(Br)c1`, which Potency [1] is on record?
Answer: The Potency was 7.24 µM (active).

Question: What about the Potency [2] of the same compound?
Answer: The Potency was “inactive”.

Question: What about the Potency [3] of the same compound?
Answer: The Potency was 7.24 µM (active).

Question: What about the Potency [4] of the same compound?
Answer: Its Potency is “inactive”.

Question: What about the Potency [5] of the same compound?
Answer: The Potency was 20.4 µM (active).

Question: What about the outcome [6] of the same compound?
Answer: Its outcome is “inactive”.

Question: What about the outcome [7] of the same compound?
Answer: Its outcome is “inactive”.

Question: What about the Potency [8] of the same compound?
Answer: Its Potency is “inactive”.

Question: What about the outcome [9] of the same compound?
Answer: Its outcome is “inactive”.

Question: What about the outcome [10] of the same compound?
Answer: Its outcome is “inactive”.

Question: And the Potency [11]?
Answer: Its Potency is “inactive”.

Question: What about the outcome [12] of the same compound?
Answer: Its outcome is “inactive”.

Question: What about the outcome [13] of the same compound?
Answer: The outcome was “inactive”.

Question: And the outcome [14]?
Answer: Its outcome is “inactive”.

Question: What about the Potency [15] of the same compound?
Answer: Its Potency is “inactive”.

Question: And the outcome [16]?
Answer: Its outcome is “inactive”.

Question: And the Potency [17]?
Answer: Its Potency is “inactive”.

Question: And the Potency [18]?
Answer: The Potency was 4.61 µM (active).

Question: With `O=C(Cn1ccnc1[N+](=O)[O-])NCCO` as the compound, how does the Potency [1] read?
Answer: The Potency was “inactive”.

Question: What about the Potency [2] of the same compound?
Answer: Its Potency is “inactive”.

Question: What about the Potency [3] of the same compound?
Answer: Its Potency is “inactive”.

Question: And the Potency [19]?
Answer: Its Potency is “inactive”.

Question: And the Potency [4]?
Answer: The Potency was “inactive”.

Question: And the outcome [6]?
Answer: Its outcome is “inactive”.

Question: What about the outcome [7] of the same compound?
Answer: The outcome was “inactive”.

Question: And the Potency [8]?
Answer: The Potency was “inactive”.

Question: And the outcome [9]?
Answer: The outcome was “inactive”.

Question: What about the outcome [10] of the same compound?
Answer: Its outcome is “inactive”.

Question: What about the Potency [11] of the same compound?
Answer: The Potency was “inactive”.

Question: And the outcome [12]?
Answer: The outcome was “inactive”.

Question: What about the outcome [13] of the same compound?
Answer: Its outcome is “inactive”.

Question: What about the outcome [14] of the same compound?
Answer: The outcome was “inactive”.

Question: And the Potency [15]?
Answer: The Potency was “inactive”.

Question: What about the outcome [16] of the same compound?
Answer: Its outcome is “inactive”.

Question: And the Potency [17]?
Answer: The Potency was “inactive”.

Question: Which Potency [1] does the source give for `Clc1ccc(Nc2nnc(Cc3ccncc3)c3ccccc23)cc1` here?
Answer: Its Potency is “inactive”.

Question: And the Potency [2]?
Answer: The Potency was “inactive”.

Question: What about the Potency [3] of the same compound?
Answer: Its Potency is “inactive”.

Question: What about the Potency [4] of the same compound?
Answer: Its Potency is 18.8 µM (active).

Question: What about the Potency [5] of the same compound?
Answer: The Potency was 26.6 µM (active).

Question: What about the outcome [6] of the same compound?
Answer: The outcome was “inactive”.

Question: And the outcome [7]?
Answer: The outcome was “inactive”.

Question: What about the outcome [9] of the same compound?
Answer: The outcome was “inactive”.

Question: And the outcome [10]?
Answer: Its outcome is “inactive”.

Question: What about the Potency [11] of the same compound?
Answer: The Potency was “inactive”.

Question: And the outcome [12]?
Answer: Its outcome is “inactive”.

Question: What about the outcome [13] of the same compound?
Answer: Its outcome is “inactive”.

Question: And the outcome [14]?
Answer: Its outcome is “inactive”.

Question: What about the Potency [15] of the same compound?
Answer: Its Potency is “inactive”.

Question: What about the outcome [16] of the same compound?
Answer: The outcome was “inactive”.

Question: And the Potency [17]?
Answer: Its Potency is “inactive”.

Question: And the Potency [20]?
Answer: The Potency was “inactive”.

Question: With `CCCCOc1ccc(OCCCN2CCOCC2)cc1` as the compound, how does the Potency [1] read?
Answer: The Potency was “inactive”.

Question: And the Potency [2]?
Answer: The Potency was “inactive”.

Question: What about the Potency [3] of the same compound?
Answer: Its Potency is “inactive”.

Question: And the Potency [19]?
Answer: The Potency was “inactive”.

Question: And the Potency [4]?
Answer: Its Potency is “inactive”.

Question: And the fluorescence, relative to Rose Bengal [6]?
Answer: Its fluorescence, relative to Rose Bengal is -0.141% [at 18.6 µM].

Question: And the fluorescence, % of fluorescein control [7]?
Answer: The fluorescence, % of fluorescein control was -0.0009% [at 18.6 µM].

Question: And the fluorescence, % of triamterene [8]?
Answer: Its fluorescence, % of triamterene is -0.0611% [at 18.6 µM].

Question: What about the fluorescence, % of fluorescent control [9] of the same compound?
Answer: Its fluorescence, % of fluorescent control is -0.188% [at 18.6 µM].

Question: And the fluorescence, % of fluorescein [10]?
Answer: Its fluorescence, % of fluorescein is 0.0257% [at 18.6 µM].

Question: And the fluorescence, % of fluorescent control [11]?
Answer: Its fluorescence, % of fluorescent control is -0.123% [at 18.6 µM].

Question: And the activity change [12]?
Answer: Its activity change is 0.0858% [at 18.6 µM].

Question: What about the fluorescence, % of fluorescent control [13] of the same compound?
Answer: Its fluorescence, % of fluorescent control is -0.046% [at 18.6 µM].

Question: And the fluorescence, % of fluorescent control [15]?
Answer: The fluorescence, % of fluorescent control was -0.102% [at 18.6 µM].

Question: And the fluorescence, % of fluorescein control [16]?
Answer: The fluorescence, % of fluorescein control was -0.0254% [at 18.6 µM].

Question: What about the fluorescence, % of fluorescent control [17] of the same compound?
Answer: The fluorescence, % of fluorescent control was -0.0756% [at 18.6 µM].
